{"source": "the supplement of paper PMC9942566", "note": "± gives the standard deviation of the averaged measurements.", "data": [{"test_system": "Serratia marcescens K904 PosmB-luxCDABE reporter (pMQ747)", "experiment": "PosmB-lux reporter fold induction (RLU/OD600 relative to no-compound control), highest over Biolog concentrations; higher = stronger Rcs reporter activation", "conditions": "wild type K904; 4 h", "description": "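Serratia marcescens K904 (wild type) or its isogenic ΔrcsB mutant, carrying the Rcs-dependent PosmB-luxCDABE reporter plasmid pMQ747, was grown in LB at OD600 0.1 in Biolog Phenotype MicroArray plates PM11-20 for 4 h at 30-32°C. Each compound is present at 3-4 proprietary concentrations (not stated); per the Fig. S1 legend the value given is the highest fold over those wells. Three independent trials.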", "values": [{"smiles": "CO/N=C(\\C(=O)N[C@@H]1C(=O)N2C(C(=O)O)=C(COC(N)=O)CS[C@H]12)c1ccco1", "note": "[Cefuroxime] (Biolog plate: PM13, well positions: D1-4)", "PosmB-lux reporter fold induction": "1.85 ± 0.24"}, {"smiles": "CN[C@@H]1[C@@H](O)[C@@H](O[C@@H]2[C@@H](O)[C@H](O[C@H]3OC(CN)=CC[C@H]3N)[C@@H](N)C[C@H]2N)OC[C@]1(C)O", "note": "[Sisomicin] (Biolog plate: PM12, well positions: D1-4)", "PosmB-lux reporter fold induction": "1.55 ± 0.14"}, {"smiles": "O=C(O)c1cn(C2CC2)c2cc(N3CCNCC3)c(F)cc2c1=O", "note": "[ciprofloxacin] (Biolog plate: PM20, well positions: D5-8)", "PosmB-lux reporter fold induction": "1.63 ± 0.41"}, {"smiles": "CN(C)CCC=C1c2ccccc2CCc2ccccc21", "note": "[amitriptyline] (Biolog plate: PM20, well positions: A2-4)", "PosmB-lux reporter fold induction": "1.19 ± 0.11"}, {"smiles": "[Cl][Mn][Cl]", "note": "[Manganese chloride] (Biolog plate: PM13, well positions: G5-8)", "PosmB-lux reporter fold induction": "1.25 ± 0.2"}, {"smiles": "Nc1c2ccccc2nc2ccccc12", "note": "[9-Aminoacridine] (Biolog plate: PM14, well positions: B1-4)", "PosmB-lux reporter fold induction": "1.7 ± 0.1"}, {"smiles": "O=C1CN(/N=C/c2ccc([N+](=O)[O-])o2)C(=O)N1", "note": "[Nitrofurantoin] (Biolog plate: PM14, well positions: E5-8)", "PosmB-lux reporter fold induction": "2.33 ± 0.28"}, {"smiles": "O=c1ccc2ccccc2o1", "note": "[coumarin] (Biolog plate: PM19, well positions: A9-12)", "PosmB-lux reporter fold induction": "1.03 ± 0.14"}, {"smiles": "CC(CN1c2ccccc2Sc2ccccc21)N(C)C", "note": "(stereo not given) [Promethazine] (Biolog plate: PM14, well positions: H5-8)", "PosmB-lux reporter fold induction": "4.68 ± 1.8"}, {"smiles": "Cc1nnc(SCC2=C(C(=O)O)N3C(=O)[C@@H](NC(=O)Cn4cnnn4)[C@H]3SC2)s1", "note": "[Cefazolin] (Biolog plate: PM11, well positions: E1-4)", "PosmB-lux reporter fold induction": "1.18 ± 0.073"}, {"smiles": "Cc1cc(N)c2ccccc2[n+]1CCCCCCCCCC[n+]1c(C)cc(N)c2ccccc21", "note": "[Dequalinium chloride] (Biolog plate: PM13, well positions: A5-8)", "PosmB-lux reporter fold induction": "1.23 ± 0.086"}, {"smiles": "Cc1ncc([N+](=O)[O-])n1CC(O)CCl", "note": "(stereo not given) [ornidazole] (Biolog plate: PM20, well positions: C9-12)", "PosmB-lux reporter fold induction": "1.61 ± 0.055"}, {"smiles": "NCC(=O)O", "note": "[Glycine] (Biolog plate: PM13, well positions: F5-8)", "PosmB-lux reporter fold induction": "1.52 ± 0.2"}, {"smiles": "OC(CCN1CCCCC1)(c1ccccc1)c1ccccc1", "note": "[pridinol] (Biolog plate: PM20, well positions: F9-12)", "PosmB-lux reporter fold induction": "2.86 ± 0.61"}, {"smiles": "CC1(C)S[C@@H]2[C@H](NC(=O)Cc3ccccc3)C(=O)N2[C@H]1C(=O)O", "note": "[Penicillin G] (Biolog plate: PM12, well positions: A2-4)", "PosmB-lux reporter fold induction": "1.66 ± 0.23"}, {"smiles": "CO[C@@]1(NC(=O)CSCC#N)C(=O)N2C(C(=O)O)=C(CSc3nnnn3C)CS[C@@H]21", "note": "[Cefmetazole] (Biolog plate: PM15, well positions: A9-12)", "PosmB-lux reporter fold induction": "1.21 ± 0.23"}, {"smiles": "O=C1OC(CN2CCOCC2)CN1/N=C/c1ccc([N+](=O)[O-])o1", "note": "(stereo not given) [Furaltadone] (Biolog plate: PM14, well positions: A5-8)", "PosmB-lux reporter fold induction": "1.52 ± 0.2"}, {"smiles": "c1ccc(-c2nn(-c3ccccc3)[n+](-c3cccc4ccccc34)n2)cc1", "note": "[tetrazolium violet] (Biolog plate: PM20, well positions: B9-12)", "PosmB-lux reporter fold induction": "0.453 ± 0.17"}, {"smiles": "O=c1[nH]c(=O)n([C@H]2C[C@H](O)[C@@H](CO)O2)cc1C(F)(F)F", "note": "[trifluorothymidine] (Biolog plate: PM18, well positions: B1-4)", "PosmB-lux reporter fold induction": "1.81 ± 0.69"}, {"smiles": "NC(=O)NO", "note": "[Hydroxyurea] (Biolog plate: PM15, well positions: H5-8)", "PosmB-lux reporter fold induction": "13.1 ± 1.9"}, {"smiles": "CCN(CC)CCOC(=O)c1ccc(N)cc1", "note": "[Procaine] (Biolog plate: PM15, well positions: A2-4)", "PosmB-lux reporter fold induction": "1.21 ± 0.28"}, {"smiles": "O=C(O)CN(CCN(CC(=O)O)CC(=O)O)CC(=O)O", "note": "(Biolog plate: PM15, well positions: B5-8)", "PosmB-lux reporter fold induction": "1.66 ± 0.13"}, {"smiles": "NC[C@H]1O[C@H](O[C@H]2[C@H](O)[C@@H](O[C@H]3O[C@H](CO)[C@@H](O)[C@H](N)[C@H]3O)[C@H](N)C[C@@H]2N)[C@H](N)C[C@@H]1O", "note": "[Tobramycin] (Biolog plate: PM12, well positions: F1-4)", "PosmB-lux reporter fold induction": "1.6 ± 0.2"}, {"smiles": "CCc1cc(C(N)=S)ccn1", "note": "[ethionamide] (Biolog plate: PM17, well positions: B9-12)", "PosmB-lux reporter fold induction": "0.853 ± 0.16"}, {"smiles": "Nc1ccc(S(=O)(=O)Nc2nccs2)cc1", "note": "[Sulfathiazole] (Biolog plate: PM12, well positions: F5-8)", "PosmB-lux reporter fold induction": "1.88 ± 0.029"}, {"smiles": "N[C@H](CO)C(=O)O", "note": "[D-serine] (Biolog plate: PM17, well positions: A2-4)", "PosmB-lux reporter fold induction": "2.39 ± 1.2"}, {"smiles": "C[C@@H]1NC(=O)[C@@H](N)CNC(=O)[C@H](C2CCNC(=N)N2)NC(=O)/C(=C/NC(N)=O)NC(=O)[C@H](CNC(=O)CC(N)CCCN)NC1=O.N=C1NCC[C@H]([C@@H]2NC(=O)/C(=C/NC(N)=O)NC(=O)[C@H](CNC(=O)C[C@@H](N)CCCN)NC(=O)[C@H](CO)NC(=O)[C@@H](N)CNC2=O)N1", "note": "[Capreomycin] (Biolog plate: PM11, well positions: D1-4)", "PosmB-lux reporter fold induction": "1.24 ± 0.1"}, {"smiles": "[Cl][Fe]([Cl])[Cl]", "note": "[ferric chloride] (Biolog plate: PM16, well positions: G5-8)", "PosmB-lux reporter fold induction": "0.898 ± 0.3"}, {"smiles": "CN(C)c1ccc(C(=C2C=CC(=[N+](C)C)C=C2)c2ccc(N(C)C)cc2)cc1", "note": "[crystal violet] (Biolog plate: PM20, well positions: E1-4)", "PosmB-lux reporter fold induction": "0.912 ± 0.13"}, {"smiles": "CC1(C)S[C@@H]2[C@H](NC(=O)COc3ccccc3)C(=O)N2[C@H]1C(=O)O.CN(C)[C@@H]1C(O)=C(C(=O)NCN2CCN(CCO)CC2)C(=O)[C@@]2(O)C(O)=C3C(=O)c4c(O)cccc4[C@@](C)(O)[C@H]3C[C@@H]12", "note": "[Penimepicycline] (Biolog plate: PM12, well positions: B5-8)", "PosmB-lux reporter fold induction": "3.22 ± 1.1"}, {"smiles": "O=C(O)CN(CCOCCOCCN(CC(=O)O)CC(=O)O)CC(=O)O", "note": "(Biolog plate: PM14, well positions: H1-4)", "PosmB-lux reporter fold induction": "2.37 ± 0.77"}, {"smiles": "C[C@@H]1O[C@@H]1P(=O)(O)O", "note": "[Phosphomycin] (Biolog plate: PM16, well positions: A5-8)", "PosmB-lux reporter fold induction": "0.962 ± 0.25"}, {"smiles": "CCC[C@@H]1C[C@@H](C(=O)N[C@@H]([C@H]2O[C@H](SC)[C@H](O)[C@@H](O)[C@H]2O)[C@@H](C)O)N(C)C1", "note": "[Lincomycin] (Biolog plate: PM11, well positions: A9-12)", "PosmB-lux reporter fold induction": "1.16 ± 0.14"}, {"smiles": "CN(C)[C@@H]1C(O)=C(C(N)=O)C(=O)[C@@]2(O)C(O)=C3C(=O)c4c(O)ccc(Cl)c4[C@@H](O)[C@H]3C[C@@H]12", "note": "[Demeclocycline] (Biolog plate: PM11, well positions: D5-8)", "PosmB-lux reporter fold induction": "1.53 ± 0.45"}, {"smiles": "C[n+]1c2cc(N)ccc2cc2ccc(N)cc21.Nc1ccc2cc3ccc(N)cc3nc2c1", "note": "[Acriflavine] (Biolog plate: PM14, well positions: A2-4)", "PosmB-lux reporter fold induction": "1.45 ± 0.32"}, {"smiles": "Cc1onc(-c2ccccc2)c1C(=O)N[C@@H]1C(=O)N2[C@@H]1SC(C)(C)[C@@H]2C(=O)O", "note": "[Oxacillin] (Biolog plate: PM12, well positions: B1-4)", "PosmB-lux reporter fold induction": "2.16 ± 0.46"}, {"smiles": "NC(CO)C(=O)NNCc1ccc(O)c(O)c1O", "note": "(stereo not given) [Benserazide] (Biolog plate: PM20, well positions: A9-12)", "PosmB-lux reporter fold induction": "1.16 ± 0.17"}, {"smiles": "Cc1cc(C)nc(NS(=O)(=O)c2ccc(N)cc2)n1", "note": "[Sulfamethazine] (Biolog plate: PM12, well positions: D5-8)", "PosmB-lux reporter fold induction": "3.6 ± 0.65"}, {"smiles": "COc1cc(NS(=O)(=O)c2ccc(N)cc2)ncn1", "note": "[sulfamono-methoxine] (Biolog plate: PM17, well positions: C9-12)", "PosmB-lux reporter fold induction": "1.35 ± 0.34"}, {"smiles": "CCN(CC)CC(=O)Nc1c(C)cccc1C", "note": "[lidocaine] (Biolog plate: PM18, well positions: D9-12)", "PosmB-lux reporter fold induction": "1.37 ± 0.17"}]}]}
